The source made the active and inactive calls. The call rests on the fitted dose curve; in most records, active means well fitted inhibition curve with a large enough effect; inactive means flat fitted curve, though single readings scatter. Square brackets hold non-standard residues; d marks the D form. Peptide text beside a SMILES is read from it. * marks the point of attachment. Dolaproine = CO[C@@H]([C@@H]1CCCN1)[C@@H](C)C(=O)O; Dil = CC[C@H](C)[C@H](NC)[C@@H](CC(=O)O)OC; NMe2Val = CC(C)[C@@H](C(=O)*)N(C)C; X1 = C[C@@H](N*)[C@@H](O)c1ccccc1; NMeV = CN[C@H](C(=O)O)C(C)C
test: Identification of antibody-drug conjugate (ADC) payloads which are substrates of ATP-binding cassette drug efflux transporters: ABCB1-HeLa-KB-8-5-11 cell line with tariquidar; conditions: KB-8-5-11 (P-gp) + tariquidar, viability, CellTiter-Glo, 48 h
Excerpt: Antibody-drug conjugates (ADCs) feature an antibody recognizing a specific protein joined to a potent toxic payload. Numerous antibody-drug conjugates have received FDA approval; however, clinical resistance arises. Resistance mechanisms include decreased expression or mutation of the antibody target, impaired payload release, or increased expression of ATP-binding cassette (ABC) efflux transporters associated with multidrug resistance. We therefore sought to characterize the interaction of ABC multidrug transporters with ADC payloads. We performed a high-throughput screen with 27 common ADC payloads using cells lines expressing ABC transporters P-glycoprotein (P-gp, encoded by ABCB1) or ABCG2 (encoded by ABCG2). Confirmatory assays were also performed using cells transfected to express P-gp, ABCG2, or MRP1 (encoded by ABCC1). Several commonly used ADC payloads were substrates of P-gp, including calicheamicin gamma1, monomethyl auristatin E, DM1, and DM4. All the pyrrolobenzodiazepines tested - SJG136, SGD-1882, SG2057, and SG3199 - were substrates of P-gp, ABCG2, and MRP1. […] These findings highlight the risk of transporter-mediated resistance with certain ADC payloads and underscore the importance of selecting payloads that evade ABC transporter recognition in future ADC development.
HEK-293 cells were transfected with empty vector (pcDNA) or vector containing the human ABCB1 (MDR-19), ABCG2 (R-5), or ABCC1 gene (MRP1) and were maintained in EMEM with 2 mg/mL G418 added to maintain transporter expression. The HeLa derivative KB-3-1 and the P-gp overexpressing KB-8-5-11 subline were maintained in DMEM; KB-8-5-11 additionally received 100 ng/mL colchicine. H460 parental cells were obtained from the Division of Cancer Treatment and Diagnosis Tumor Repository, National Cancer Institute at Frederick, MD and were cultured in RPMI. The ABCG2 expressing subline H460 MX20 was generated by selecting H460 cells in 20 nM mitoxantrone. Media in all cases was supplemented with 10% FBS and 1% penicillin-streptomycin. We explored 27 common ADC payloads, in two orthogonal, paired cell line sets-a drug selected and transfected set for each transporter--to identify substrates of the ABC transporters P-gp and ABCG2. Compounds were sourced from Levena Biopharma (San Diego, CA), Selleck Chem (Houston, TX), ChemieTek (Indianapolis, IN), or Microsource Discovery Systems (Gaylordsville, CT). Screening was performed as previously described. Briefly, cells were plated at a density of 500 cells/well in 1536 well plates with compounds added using a 1536-head pin tool (Kalypsys, San Diego CA). Cells were incubated with cytotoxic drugs and processed with CellTiter Glo reagent (Promega, Madison, WI) to determine viability after 48 hours. P-gp substrates were identified by comparing compound activity between paired sets of low-expressing (sensitive) and over-expressing (resistant) cell lines.

SMILES	Potency
COc1cccc2c1C(=O)c1c(O)c3c(c(O)c1C2=O)C[C@@](O)(C(=O)CO)CC3OC1CC(N2CCOC(OC)C2)C(O)C(C)O1 (some centres not stated)	10.6 nM (active)
COc1cc2cc(c1Cl)N(C)C(=O)C[C@H](OC(=O)C(C)C)[C@]1(C)O[C@H]1[C@H](C)[C@@H]1C[C@@](O)(NC(=O)O1)[C@H](OC)C=CC=C(C)C2	0.1 nM (active)
CC[C@@]1(O)C(=O)OCc2c1cc1n(c2=O)Cc2cc3ccccc3nc2-1	375 nM (active)
CC[C@H](C)[C@@H]([C@@H](CC(=O)N1CCC[C@H]1[C@H](OC)[C@@H](C)C(=O)N[C@H](C)[C@@H](O)c1ccccc1)OC)N(C)C(=O)[C@@H](NC(=O)[C@H](C(C)C)N(C)C)C(C)C	0.2 nM (active)
CC[C@H](C)[C@@H]1NC(=O)CNC(=O)[C@H]2Cc3c([nH]c4cc(O)ccc34)S(=O)C[C@H](NC(=O)CNC1=O)C(=O)N[C@@H](CC(N)=O)C(=O)N1C[C@H](O)C[C@H]1C(=O)N[C@@H]([C@@H](C)[C@@H](O)CO)C(=O)N2 (some centres not stated)	4200 nM (active)
CC[C@H](C)[C@@H]([C@@H](CC(=O)N1CCC[C@H]1[C@H](OC)[C@@H](C)C(=O)N[C@H](C)[C@@H](O)c1ccccc1)OC)N(C)C(=O)[C@@H](NC(=O)[C@@H](NC)C(C)C)C(C)C (H-[NMeV]V[Dil][Dolaproine]-X1)	0.2 nM (active)
CC[C@H](C)[C@@H]([C@@H](CC(=O)N1CCC[C@H]1[C@H](OC)[C@@H](C)C(=O)N[C@@H](Cc1ccccc1)C(=O)O)OC)N(C)C(=O)[C@@H](NC(=O)[C@H](C(C)C)N(C)C)C(C)C (NMe2Val-V[Dil][Dolaproine]F-OH)	18.8 nM (active)

From PubChem BioAssay AID2202239 (National Center for Advancing Translational Sciences (NCATS), 2025)
